# Data taken from PubChem BioAssay (NCATS).
# Results filed as inconclusive are left out. Where a call stands in place of a potency, no number is given. Activity calls are given as the source filed them. Unless noted, calls come from the whole dose curve; as a rule, active = well fitted curve in the direction sought with a large enough effect; inconclusive = small, poorly fitted or top-dose-only effect, or another doubt; inactive = no such curve, though single readings can be large; an effect the other way counts as inactive or inconclusive.
# What was measured:
# [1] = target: Catechol O-methyltransferase (Homo sapiens) (UniProt P21964); test: Confirmatory Screen for Target Class Profiling of Small Molecule Inhibitors of Methyltransferases (AID 1745852; calls by dose curve; note: potency is the fitted concentration of half-maximal effect); details: MTase-Glo luminescence, SAH detection, recombinant enzyme; measured here: COMT max response; stronger effect = lower value
# [2] = target: Guanidinoacetate N-methyltransferase (Homo sapiens) (UniProt Q14353); test: as above; details: activity change, negative = inhibition: at 57.3 µM (top of the series) unless noted
# [3] = target: Nicotinamide N-methyltransferase (Homo sapiens) (UniProt P40261); test: as above; details: MTase-Glo luminescence, SAH detection, recombinant enzyme; measured here: NNMT max response; stronger effect = lower value
# [4] = target: Phenylethanolamine N-methyltransferase (Homo sapiens) (UniProt P11086); test: as above; details: MTase-Glo luminescence, SAH detection, recombinant enzyme; measured here: PNMT max response; stronger effect = lower value
# [5] = target: DNA repair nuclease/redox regulator APEX1 (Homo sapiens) (UniProt P27695); test: qHTS Validation Assay for Inhibitors of the Human Apurinic/apyrimidinic Endonuclease 1 (APE1) (AID 1705;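 note: TAMRA fluorescence gain over two minutes as APE1 cuts a quenched THF abasic duplex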)
# Method in brief: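 Read-out: TAMRA fluorescence (525 nm ex, 598 nm em) from cleavage of a quenched THF abasic-site duplex, 50 nM final; activity taken as intensity change between third and first of three reads 60 s apart.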
# [6] = Counterscreen for APE1 Inhibitors: Fluorescent Dye Displacement Validation Assay (AID 1707)
# Method in brief: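 Assay buffer: Tris-HCl pH7.5 with 50mM NaCl, 2 mM MgCl2, 0.01% Tween-20. Dye 250 nM, duplex 50 nM final. Readout: decrease in ThO endpoint fluorescence, 480 nm excitation, 540 nm emission.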
# [7] = qHTS for differential inhibitors of proliferation of Plasmodium falciparum line 7G8 (AID 1815);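 note: parasite growth measured after three days of incubation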
# [8] = qHTS for differential inhibitors of proliferation of Plasmodium falciparum line 3D7 (AID 1876);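 note: parasite growth measured after three days of culture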
# [9] = qHTS for differential inhibitors of proliferation of Plasmodium falciparum line D10 (AID 1877);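 note: parasites grown with compound for 72 h before DNA staining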
# [10] = qHTS for differential inhibitors of proliferation of Plasmodium falciparum line Dd2 (AID 1882); details: Potency: Plasmodium falciparum Dd2 proliferation inhibition; note: nearly all actives have a fitted effect of over 65% in size
# Method in brief: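 Dd2-infected erythrocytes (0.3% parasitemia, 2.5% hematocrit final) incubated with compound 72 h at 37 C, 5% CO2; lysed with saponin/Triton buffer containing SYBR Green I, incubated overnight in the dark, then read by fluorescence (485/535 nm). Normalized to 0.29 uM artemisinin and DMSO.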
# [11] = qHTS for differential inhibitors of proliferation of Plasmodium falciparum line W2 (AID 1883); details: Potency: Plasmodium falciparum W2 proliferation inhibition;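 note: parasites grown with compound for 72 h before lysis and staining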; note: potency is the fitted concentration of half-maximal effect
# [12] = qHTS for differential inhibitors of proliferation of Plasmodium falciparum line HB3 (AID 1886); details: Potency: Plasmodium falciparum HB3 proliferation inhibition;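 note: parasites grown with compound for 72 h before SYBR Green readout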
# [13] = target: Ferritin light chain (Equus caballus) (UniProt P02791); test: qHTS Validation Assay for Identification of Novel General Anesthetics (AID 2323)
# Method in brief: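 10 uM horse-spleen apoferritin + 1-AMA (50% saturated, PBS); cpd pin-transferred, 10 min RT. Ex 380/Em 535 nm endpoint. Activity normalized between free 1-AMA and 1-AMA/apoferritin; 4-parameter Hill fit of concentration-response.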
# [14] = target: ATP-dependent DNA helicase Q1 (Homo sapiens) (UniProt P46063); test: qHTS Validation Assay for Inhibitors of RecQ-Like Dna Helicase 1 (RECQ1) (AID 2353)
# Method in brief: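 50 nM RECQ1T1 preincubated 15 min with compound in Tris pH 8.0 buffer with MgCl2, DTT, Tween-20 and 2.5 ug/ml poly(dI-dC); started with 200 nM TAMRA/BHQ-2 forked duplex and 2 mM ATP. Unwinding read as fluorescence (525/598 nm), two reads 2 h apart.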
# [15] = Quantitative high throughput screen for delayed death inhibitors of the malarial parasite plastid, 96 hour incubation (AID 488745);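 note: luciferase-expressing P. falciparum in erythrocytes at 2% hematocrit and 0.1% parasitemia; nearly all actives have a fitted effect of over 70% in size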
# Method in brief: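 Infected erythrocytes were added to compound in Albumax-supplemented RPMI 1640 at 0.1% parasitemia and 2% hematocrit (final), incubated 96 h at 37 C under 5% CO2, then luciferase reagent was added and luminescence measured.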
# [16] = Quantitative high throughput screen for delayed death inhibitors of the malarial parasite plastid, 48 hour incubation (AID 488752); note: nearly all actives have a fitted effect of over 65% in size
# Method in brief: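 Readout is firefly luciferase luminescence from a reporter integrated into the parasite genome, with lower signal taken as inhibited growth. Infected red cells (0.1% parasitemia, 2% hematocrit final) are cultured with compound for one 48 h cycle at 37 C.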
# [17] = target: Transient receptor potential cation channel subfamily V member 1 (Homo sapiens) (UniProt Q8NER1); test: HTS Assay for Compounds that Act as Enhancers of the Vanilloid Receptor 1 (AID 488979)
# Method in brief: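 Calcium influx kinetics via Fluo-8 (480/520 nm) in TRPV1-expressing cells, 2000/well cultured overnight at 35.5C. Compound-alone read 3 min (agonist phase), followed by EC20 capsaicin challenge for 2 min (enhancer phase).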
# [18] = target: Thyrotropin receptor (Homo sapiens) (UniProt P16473); test: qHTS Assay for Antagonists of the Thyroid Stimulating Hormone Receptor (AID 488980)
# Method in brief: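 TSHR-HEK293 cells; 70 uM RO 20-1724 PDE inhibitor; compound + EC80 TSH (4 nM final); anti-cAMP cryptate antibody/cAMP-d2 in lysis buffer, 30 min RT; HTRF 665/620 nm read.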
# [19] = target: Thyrotropin-releasing hormone receptor (Homo sapiens) (UniProt P34981); test: qHTS for Small Molecule Agonists and Allosteric Enhancers of Human TRH Receptor: Validation Screen for Agonists (AID 493127;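 active = calcium activation more than 3 SD above the typical response in the agonist read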;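 note: intracellular calcium rise by fluo-8 fluorescence before TRH EC20 addition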); details: TRH receptor agonist cell assay; at 2 µM; stronger effect = higher value
# Method in brief: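 Cells 2000/well, 10% FCS, 18 h 33.5C/5% CO2 → fluo-8 Ca dye, RT 30 min–1.5 h → FDSS baseline 10 × 1 s → compound added → 230 cycles (1 s/cycle) agonist mode. TRH controls.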
# [20] = target: Galactokinase (Homo sapiens) (UniProt P51570); test: qHTS Validation Assay for Inhibitors of Human Galactokinase (GALK) (AID 493189)
# Method in brief: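 Luminescence from leftover ATP (Kinase-Glo Plus, 10 min) served as read-out after a 1 h room-temperature reaction of 5 nM GALK, 100 uM galactose and 35 uM ATP at pH8.0.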
# [21] = Validation screen for small molecules that induce DNA re-replication in SW480 colon adenocarcinoma cells (AID 504364); note: potency is the fitted concentration of half-maximal effect
# Method in brief: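 250 cells/well; compound pinned in; 48 hr, 37 C, 5% CO2; Hoechst added, 40 min; nuclear fluorescence imaged, 405 ex / 500-530 em; re-replication scored as increase in high-intensity nuclei.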
# [22] = target: M-phase phosphoprotein 8 (Homo sapiens) (UniProt Q99549); test: qHTS Validation Assay for Inhibitors for MPP8 Chromodomain Interactions with Methylated Histone Tails (AID 488949);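 note: AlphaScreen signal from MPP8 chromodomain bound to biotinylated H3K9me3 peptide; top concentration of the series differs between compounds; nearly all actives have a fitted effect of over 55% in size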
# Method in brief: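 AlphaScreen read-out: streptavidin donor and nickel chelate acceptor beads (final 10 ug/mL), 30 min in the dark at RT. Complex of 50 nM MPP8 and 50 nM b-H3(1-18)K9me3 peptide had been exposed to compounds for 30 min beforehand.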
# Sequence of Nicotinamide N-methyltransferase (Homo sapiens) (P40261 whole entry, looked up): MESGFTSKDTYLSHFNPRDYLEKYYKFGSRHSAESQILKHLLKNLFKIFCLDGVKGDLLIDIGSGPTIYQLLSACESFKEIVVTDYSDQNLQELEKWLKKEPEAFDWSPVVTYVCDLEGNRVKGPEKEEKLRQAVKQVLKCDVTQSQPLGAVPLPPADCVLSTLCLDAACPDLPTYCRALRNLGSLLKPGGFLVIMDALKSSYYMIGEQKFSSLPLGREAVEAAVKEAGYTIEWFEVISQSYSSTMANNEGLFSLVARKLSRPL
# Sequence of Phenylethanolamine N-methyltransferase (Homo sapiens) (P11086 whole entry, looked up): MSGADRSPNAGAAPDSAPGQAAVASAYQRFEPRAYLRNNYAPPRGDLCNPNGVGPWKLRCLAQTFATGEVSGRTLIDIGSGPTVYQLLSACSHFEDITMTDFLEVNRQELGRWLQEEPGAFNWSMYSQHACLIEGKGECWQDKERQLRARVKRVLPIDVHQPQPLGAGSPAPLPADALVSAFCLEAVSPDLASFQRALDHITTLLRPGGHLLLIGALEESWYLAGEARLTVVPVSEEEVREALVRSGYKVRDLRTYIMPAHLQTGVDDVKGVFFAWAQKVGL
# Sequence of Catechol O-methyltransferase (Homo sapiens) (P21964 whole entry, looked up): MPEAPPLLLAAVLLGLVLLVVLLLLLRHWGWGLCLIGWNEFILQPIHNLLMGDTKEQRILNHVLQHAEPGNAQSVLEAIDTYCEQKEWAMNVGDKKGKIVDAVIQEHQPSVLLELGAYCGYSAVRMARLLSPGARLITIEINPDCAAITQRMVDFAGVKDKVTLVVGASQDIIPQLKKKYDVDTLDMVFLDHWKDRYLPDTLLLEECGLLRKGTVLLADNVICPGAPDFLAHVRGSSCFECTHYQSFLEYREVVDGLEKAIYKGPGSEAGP
# Sequence of Transient receptor potential cation channel subfamily V member 1 (Homo sapiens) (Q8NER1 whole entry, looked up): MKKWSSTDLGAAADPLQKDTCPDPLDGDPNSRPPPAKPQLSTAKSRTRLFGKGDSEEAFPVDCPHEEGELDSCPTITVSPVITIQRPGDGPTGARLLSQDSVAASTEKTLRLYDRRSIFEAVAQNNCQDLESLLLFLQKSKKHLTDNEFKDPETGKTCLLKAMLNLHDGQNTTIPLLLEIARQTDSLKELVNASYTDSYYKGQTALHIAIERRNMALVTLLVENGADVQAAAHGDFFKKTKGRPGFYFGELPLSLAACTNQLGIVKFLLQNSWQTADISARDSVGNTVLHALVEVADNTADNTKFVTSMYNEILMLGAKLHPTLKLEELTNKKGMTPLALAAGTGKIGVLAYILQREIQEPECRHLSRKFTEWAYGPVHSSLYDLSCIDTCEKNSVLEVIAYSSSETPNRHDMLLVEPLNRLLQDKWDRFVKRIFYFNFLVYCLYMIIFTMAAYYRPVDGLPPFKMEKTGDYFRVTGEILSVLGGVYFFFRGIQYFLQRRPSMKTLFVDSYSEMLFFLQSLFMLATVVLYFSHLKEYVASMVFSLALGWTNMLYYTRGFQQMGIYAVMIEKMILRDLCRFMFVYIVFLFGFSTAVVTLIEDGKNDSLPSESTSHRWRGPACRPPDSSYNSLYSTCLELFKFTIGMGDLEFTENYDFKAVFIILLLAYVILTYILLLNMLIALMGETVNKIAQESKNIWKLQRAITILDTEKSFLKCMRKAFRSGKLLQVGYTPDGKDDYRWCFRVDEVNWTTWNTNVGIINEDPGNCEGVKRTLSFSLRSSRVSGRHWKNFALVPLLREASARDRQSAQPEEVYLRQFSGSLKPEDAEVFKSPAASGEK
# Sequence of DNA repair nuclease/redox regulator APEX1 (Homo sapiens) (P27695 whole entry, looked up): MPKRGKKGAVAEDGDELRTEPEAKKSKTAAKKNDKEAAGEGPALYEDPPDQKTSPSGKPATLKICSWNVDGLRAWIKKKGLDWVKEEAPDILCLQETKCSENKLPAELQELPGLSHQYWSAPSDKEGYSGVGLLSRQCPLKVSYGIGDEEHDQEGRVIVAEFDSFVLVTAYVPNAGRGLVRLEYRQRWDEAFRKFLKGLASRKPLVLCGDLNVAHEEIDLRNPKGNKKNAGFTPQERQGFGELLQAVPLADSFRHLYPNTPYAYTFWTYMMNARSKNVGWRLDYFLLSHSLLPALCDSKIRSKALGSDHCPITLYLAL
# Sequence of Thyrotropin receptor (Homo sapiens) (P16473 whole entry, looked up): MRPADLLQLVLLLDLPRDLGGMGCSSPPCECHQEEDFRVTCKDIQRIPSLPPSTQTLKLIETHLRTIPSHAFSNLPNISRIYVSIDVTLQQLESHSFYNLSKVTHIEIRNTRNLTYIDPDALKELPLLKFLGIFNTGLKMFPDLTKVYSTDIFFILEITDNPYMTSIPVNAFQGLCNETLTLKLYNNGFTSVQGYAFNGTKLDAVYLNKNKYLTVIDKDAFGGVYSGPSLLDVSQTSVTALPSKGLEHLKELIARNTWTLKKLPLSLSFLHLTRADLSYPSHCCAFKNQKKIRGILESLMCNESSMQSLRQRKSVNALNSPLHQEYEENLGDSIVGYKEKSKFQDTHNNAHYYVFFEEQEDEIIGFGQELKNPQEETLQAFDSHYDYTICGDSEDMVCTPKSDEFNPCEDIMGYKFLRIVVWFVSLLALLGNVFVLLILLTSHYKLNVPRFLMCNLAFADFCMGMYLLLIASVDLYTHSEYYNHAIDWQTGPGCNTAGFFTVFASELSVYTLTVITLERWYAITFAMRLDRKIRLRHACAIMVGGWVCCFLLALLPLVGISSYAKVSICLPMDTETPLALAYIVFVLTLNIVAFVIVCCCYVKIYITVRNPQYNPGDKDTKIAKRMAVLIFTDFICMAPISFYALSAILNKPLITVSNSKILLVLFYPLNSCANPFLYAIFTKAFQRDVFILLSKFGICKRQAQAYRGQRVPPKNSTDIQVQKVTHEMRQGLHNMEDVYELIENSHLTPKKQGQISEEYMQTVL
# Sequence of Ferritin light chain (Equus caballus) (P02791 2-175 limits assumed): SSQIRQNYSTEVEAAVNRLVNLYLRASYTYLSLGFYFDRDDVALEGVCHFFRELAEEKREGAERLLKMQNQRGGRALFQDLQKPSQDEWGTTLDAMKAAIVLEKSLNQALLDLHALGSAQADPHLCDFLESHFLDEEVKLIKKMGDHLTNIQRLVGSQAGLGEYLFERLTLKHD
# Sequence of Thyrotropin-releasing hormone receptor (Homo sapiens) (P34981 whole entry, looked up): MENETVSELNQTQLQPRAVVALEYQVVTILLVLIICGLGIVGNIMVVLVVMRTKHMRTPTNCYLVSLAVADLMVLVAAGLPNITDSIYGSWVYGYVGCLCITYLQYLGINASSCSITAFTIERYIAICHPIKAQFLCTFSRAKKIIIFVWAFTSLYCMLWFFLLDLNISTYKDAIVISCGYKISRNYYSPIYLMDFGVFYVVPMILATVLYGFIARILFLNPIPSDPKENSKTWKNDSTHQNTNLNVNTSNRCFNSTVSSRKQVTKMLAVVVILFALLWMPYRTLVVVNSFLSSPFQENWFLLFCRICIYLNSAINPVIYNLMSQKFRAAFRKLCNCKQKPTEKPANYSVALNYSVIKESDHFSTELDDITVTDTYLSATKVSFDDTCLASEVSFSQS
# Sequence of ATP-dependent DNA helicase Q1 (Homo sapiens) (P46063 whole entry, looked up): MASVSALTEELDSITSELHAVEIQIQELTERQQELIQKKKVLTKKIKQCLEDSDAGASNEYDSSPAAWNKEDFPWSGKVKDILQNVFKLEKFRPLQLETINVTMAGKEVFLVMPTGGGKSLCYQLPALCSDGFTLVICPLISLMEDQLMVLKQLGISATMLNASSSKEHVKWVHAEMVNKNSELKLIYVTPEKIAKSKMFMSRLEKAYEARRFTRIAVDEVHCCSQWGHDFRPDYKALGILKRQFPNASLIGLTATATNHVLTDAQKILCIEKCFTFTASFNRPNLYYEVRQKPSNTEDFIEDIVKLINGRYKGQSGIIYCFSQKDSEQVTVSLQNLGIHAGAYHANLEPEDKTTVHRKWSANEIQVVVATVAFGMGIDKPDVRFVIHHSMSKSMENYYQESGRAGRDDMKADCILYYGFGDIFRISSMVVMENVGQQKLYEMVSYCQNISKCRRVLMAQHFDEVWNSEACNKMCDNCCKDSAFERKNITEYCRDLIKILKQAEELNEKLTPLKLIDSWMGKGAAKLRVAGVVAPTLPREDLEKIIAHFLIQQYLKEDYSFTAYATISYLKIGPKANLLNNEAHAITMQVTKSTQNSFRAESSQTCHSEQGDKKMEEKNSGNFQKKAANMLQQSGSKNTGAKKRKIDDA
# Sequence of Galactokinase (Homo sapiens) (P51570 whole entry, looked up): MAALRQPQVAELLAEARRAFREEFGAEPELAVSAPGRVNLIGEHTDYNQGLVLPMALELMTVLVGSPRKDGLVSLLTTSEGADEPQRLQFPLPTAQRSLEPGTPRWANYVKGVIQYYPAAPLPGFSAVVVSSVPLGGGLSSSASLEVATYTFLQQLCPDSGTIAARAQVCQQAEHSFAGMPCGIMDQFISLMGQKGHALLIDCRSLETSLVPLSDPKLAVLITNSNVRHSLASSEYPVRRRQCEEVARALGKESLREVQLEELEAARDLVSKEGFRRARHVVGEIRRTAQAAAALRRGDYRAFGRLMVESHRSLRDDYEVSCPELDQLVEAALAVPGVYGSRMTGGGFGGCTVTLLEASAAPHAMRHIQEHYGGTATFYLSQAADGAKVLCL
structure (smiles),measurement,setting,value
O=C(NCCc1ccc(Cl)cc1)c1ccc2c(=O)[nH]c3c(C(=O)NC4CCCC4)sc(=S)n3c2c1,activity,[1],-38.3%
same,Potency,[2],27.1 µM (active)
same,activity,[3],-77.1%
same,activity,[4],-66.5%
CC(C)Cn1c(=O)c2ccccc2n2c(CCC(=O)N3CCN(c4ccccc4)CC3)nnc12,activity,[1],2.06%
same,"activity change, negative = inhibition",[2],0%
same,activity,[3],-46.8%
same,activity,[4],-1.48%
COc1cc2c(cc1O)CCC1C2CC[C@]2(C)[C@@H](O)CC[C@@H]12 (some centres not stated),Potency,[5],inactive
same,outcome,[6],inactive
same,Potency,[7],inactive
same,Potency,[8],inactive
same,Potency,[9],inactive
same,Potency,[10],inactive
same,Potency,[11],15.8 µM (active)
same,Potency,[12],inactive
same,outcome,[13],inactive
same,outcome,[14],inactive
same,Potency,[15],inactive
same,Potency,[16],inactive
same,outcome,[17],inactive
same,outcome,[18],inactive
same,activation,[19],1% (inactive)
same,outcome,[20],inactive
same,Potency,[21],4.61 µM (active)
O=C1c2ccccc2C(=O)c2cc(S(=O)(=O)NCCO)ccc21,activity,[1],-11%
same,"activity change, negative = inhibition",[2],0%
same,activity,[3],-0.735%
same,activity,[4],-29.7%
Nc1nc(Cl)nc2c1ncn2[C@@H]1O[C@H](COP(=O)(O)OP(=O)(O)OP(=O)(O)O)[C@H](O)[C@H]1O,Potency,[5],inactive
same,outcome,[6],inactive
same,Potency,[7],inactive
same,Potency,[8],inactive
same,Potency,[9],inactive
same,Potency,[10],inactive
same,Potency,[11],inactive
same,Potency,[12],inactive
same,outcome,[13],inactive
same,outcome,[14],inactive
same,Potency,[15],inactive
same,Potency,[16],inactive
same,Potency,[22],inactive
same,outcome,[17],inactive
same,outcome,[18],inactive
same,activation,[19],6.94% (inactive)
same,outcome,[20],inactive
same,Potency,[21],inactive
